High-throughput results from PubChem BioAssay.
Y pestis TopoI – blocks Yersinia pestis topoisomerase I activity. Y. pestis Topo-I cleavage product accumulation, plate reader. activity, % at 10 µM. 0.064% of 360,000 active; in the data active means activity above about 50%, passing the limit was not always enough
Vc quorum ag – induces V. cholerae light production without autoinducers. V. cholerae BH1578 lux reporter, luminescence, 6 h. activation, % at 18.7 µM. 0.16% of 350,000 active. AID 588436; in the data active means activation mostly above about 9.7%, no sharp cut-off
FadD28 FP inh – blocks FadD28 binding to the bisubstrate probe. fluorescence polarization. inhibition, % at 12.5 µM. 0.22% of 360,000 active; in the data active means inhibition above about 8.5%, passing the limit was not always enough
TcdB inh – TcdB glycohydrolase inhibition | P18177 | TcdB glycohydrolase enzymatic assay, plate reader | 0.24% of 350,000 active | AID 652162 | inhibition, % at 9.99 µM; in the data active means inhibition above about 10%
Target sequence (P18177 whole entry, looked up): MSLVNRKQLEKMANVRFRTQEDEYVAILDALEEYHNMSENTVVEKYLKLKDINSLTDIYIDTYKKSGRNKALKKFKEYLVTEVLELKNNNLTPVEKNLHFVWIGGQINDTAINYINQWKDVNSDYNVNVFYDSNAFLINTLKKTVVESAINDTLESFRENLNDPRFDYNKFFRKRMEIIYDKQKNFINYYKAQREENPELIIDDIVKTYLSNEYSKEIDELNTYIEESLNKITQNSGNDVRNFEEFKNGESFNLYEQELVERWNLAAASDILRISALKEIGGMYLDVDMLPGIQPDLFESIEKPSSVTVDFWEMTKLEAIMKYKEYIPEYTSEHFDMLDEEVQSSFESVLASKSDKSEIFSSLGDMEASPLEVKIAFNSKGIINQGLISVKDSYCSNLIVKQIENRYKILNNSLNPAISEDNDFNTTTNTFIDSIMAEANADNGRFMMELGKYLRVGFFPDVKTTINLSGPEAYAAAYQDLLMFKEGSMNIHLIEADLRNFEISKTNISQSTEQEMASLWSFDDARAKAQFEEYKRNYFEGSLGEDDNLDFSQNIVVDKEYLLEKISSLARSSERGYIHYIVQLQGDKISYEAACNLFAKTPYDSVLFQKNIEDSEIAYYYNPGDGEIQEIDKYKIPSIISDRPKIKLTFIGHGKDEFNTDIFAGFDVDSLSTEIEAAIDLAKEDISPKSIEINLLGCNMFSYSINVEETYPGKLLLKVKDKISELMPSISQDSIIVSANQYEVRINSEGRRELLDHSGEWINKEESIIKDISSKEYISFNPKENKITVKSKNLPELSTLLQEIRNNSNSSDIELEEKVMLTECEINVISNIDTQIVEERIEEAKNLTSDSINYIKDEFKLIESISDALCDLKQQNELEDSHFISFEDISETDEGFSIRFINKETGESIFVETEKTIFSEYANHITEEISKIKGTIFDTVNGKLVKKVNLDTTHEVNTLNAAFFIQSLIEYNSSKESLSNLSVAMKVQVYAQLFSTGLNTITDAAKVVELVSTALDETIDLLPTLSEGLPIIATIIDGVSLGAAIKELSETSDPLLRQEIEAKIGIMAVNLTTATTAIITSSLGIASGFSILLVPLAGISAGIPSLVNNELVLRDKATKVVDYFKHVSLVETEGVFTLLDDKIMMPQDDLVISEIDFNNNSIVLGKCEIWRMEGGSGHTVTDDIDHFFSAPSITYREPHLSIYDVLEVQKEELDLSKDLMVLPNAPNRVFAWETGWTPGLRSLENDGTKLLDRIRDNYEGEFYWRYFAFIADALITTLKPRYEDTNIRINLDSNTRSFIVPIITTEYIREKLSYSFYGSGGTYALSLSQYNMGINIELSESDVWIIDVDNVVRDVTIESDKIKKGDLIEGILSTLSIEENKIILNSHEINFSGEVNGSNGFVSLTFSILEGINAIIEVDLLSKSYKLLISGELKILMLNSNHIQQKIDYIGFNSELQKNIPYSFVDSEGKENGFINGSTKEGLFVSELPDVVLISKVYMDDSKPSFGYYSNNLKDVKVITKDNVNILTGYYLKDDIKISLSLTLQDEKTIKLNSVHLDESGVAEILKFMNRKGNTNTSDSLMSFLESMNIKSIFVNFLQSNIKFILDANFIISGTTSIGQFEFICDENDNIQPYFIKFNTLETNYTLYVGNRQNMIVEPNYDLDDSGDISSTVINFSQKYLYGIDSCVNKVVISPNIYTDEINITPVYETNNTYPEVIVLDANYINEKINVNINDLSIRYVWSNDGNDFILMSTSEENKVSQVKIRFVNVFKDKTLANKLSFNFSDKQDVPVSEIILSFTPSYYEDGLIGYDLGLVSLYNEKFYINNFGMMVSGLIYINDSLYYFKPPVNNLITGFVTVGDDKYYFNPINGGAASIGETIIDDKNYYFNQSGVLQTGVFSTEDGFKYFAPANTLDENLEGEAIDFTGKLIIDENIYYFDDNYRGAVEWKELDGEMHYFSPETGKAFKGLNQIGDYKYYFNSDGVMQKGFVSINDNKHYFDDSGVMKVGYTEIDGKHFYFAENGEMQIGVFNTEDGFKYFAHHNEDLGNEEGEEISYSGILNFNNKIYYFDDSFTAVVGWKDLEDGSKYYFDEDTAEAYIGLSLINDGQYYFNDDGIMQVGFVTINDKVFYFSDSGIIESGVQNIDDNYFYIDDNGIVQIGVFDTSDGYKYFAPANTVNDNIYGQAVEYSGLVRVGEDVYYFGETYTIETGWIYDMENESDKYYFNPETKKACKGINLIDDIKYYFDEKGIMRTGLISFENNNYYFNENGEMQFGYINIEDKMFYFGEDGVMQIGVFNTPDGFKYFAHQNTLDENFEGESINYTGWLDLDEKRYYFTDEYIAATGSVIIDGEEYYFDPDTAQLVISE
Mtb BioA inh – BioA (M. tuberculosis) enzyme inhibition; purified M. tuberculosis BioA enzyme, plate reader; inhibition, % at 9.99 µM; 0.096% of 360,000 active; AID 602481; in the data active means inhibition above about 40%
Numbers stand for hits; - = inactive; . = no result shown; + = active, no number. Compounds with a hit are over-represented: about 0.61% of the library has one in this group of screens.

SMILES	Y pestis TopoI	Vc quorum ag	FadD28 FP inh	TcdB inh	Mtb BioA inh
CCCOC(=O)c1ccc(NC(=O)c2cc(OC)c(OC)c(OC)c2Br)cc1	-	-	12.5	.	-
Nc1cccc2c(O)cc(S(=O)(=O)O)cc12	-	-	36	.	-
Cc1ccc(C)c(CSc2nnc(CCN)o2)c1	-	-	-	.	-
O=C(c1ccc2c(c1)N(Cc1ccccc1)C(=O)c1ccccc1S2)N1CCCC1	-	-	-	34	-
Clc1ccc(C2=Nn3c(nnc3-c3n[nH]c4c3CCC4)SC2)cc1	-	-	-	.	-
Cc1ccc(S(=O)(=O)Nc2ccc3c(c2)C(=O)N([C@H](C)CO)C[C@H](C)[C@@H](CN(C)C(=O)Nc2c(C)noc2C)OCCCC[C@H](C)O3)cc1	.	.	.	-	-
COc1cccc2c1C(=N)c1c(O)c3c(c(O)c1C2=O)CC(O)(C(C)=O)CC3OC1CC(N)C(O)C(C)O1 (stereo not given)	231.4	-	-	.	.
O=C(O)C1Nc2c(O)cccc2C2C=CCC12 (stereo not given)	-	-	15	-	.
CN(C)C(=O)C[C@H]1C[C@@H]2c3cc(NC(=O)Nc4ccc(F)cc4)ccc3O[C@@H]2[C@H](CO)O1	.	.	.	-	-
O=c1cc(-c2ccccc2Cl)oc2ccc([N+](=O)[O-])c(O)c12	-	-	-	-	-
C[C@@H]1CN([C@@H](C)CO)S(=O)(=O)c2ccc(C#Cc3ccncc3)cc2O[C@H]1CN(C)C	.	.	.	-	-
Cc1cc(C(=O)OCC(=O)Nc2cc(Cl)ccc2C)c(C)o1	-	-	-	-	-
O=C(NCc1cccnc1)c1ccc(N2CCOCC2)c([N+](=O)[O-])c1	-	-	-	-	.
CC(C)COC(=O)C(C)Nc1n[nH]c(=S)[nH]c1=O (stereo not given)	-	+	-	-	.
CC(C(=O)NC1C(=O)N2C(C(=O)O)=C(CSc3nnnn3C)CSC12)n1cc(Br)cn1 (stereo not given)	-	-	-	-	.
COc1ccc(-c2cc(CCCC(=O)N3CCN(c4ccc(OC)cc4)CC3)no2)cc1	-	-	-	-	-
Cc1ccc(NS(=O)(=O)c2ccc3c(c2)n(C)c(=O)n3C)c(C)c1	-	-	-	-	-
Cc1cc(C)cc(N2C(=O)NC(=O)/C(=C\c3cccn3-c3ccc(Cl)cc3)C2=O)c1	-	-	-	.	-
O=C(C[C@@H]1CC[C@H]2[C@@H](COC[C@H](O)CN2C(=O)Nc2ccc(Cl)c(Cl)c2)O1)NCc1ccncc1	.	.	.	-	-
COc1ccc(CN2C(=O)NC(=O)/C(=C/c3ccc([N+](=O)[O-])s3)C2=O)cc1	-	-	33	-	-
C[C@H]1CCCCO[C@@H](CN(C)C(=O)NC2CCCCC2)[C@@H](C)CN([C@@H](C)CO)C(=O)c2cc(NS(=O)(=O)c3cccs3)ccc2O1	.	.	.	-	-
O=C(CSc1nnc(CNc2ccc(Cl)cc2)o1)Nc1nc2c(s1)CCCC2	-	-	15	.	-
O=C(CCCN1C(=O)/C(=C\c2ccco2)SC1=S)Nc1ccc(O)cc1C(=O)O	-	-	40	-	-
c1ccc(CSc2nnc(-c3cccnc3)o2)cc1	-	-	-	.	.
O=c1/c(=C\c2cc([N+](=O)[O-])cc([N+](=O)[O-])c2O)sc2nc3ccccc3n12	-	-	23	.	-
SMILES	Y pestis TopoI	Vc quorum ag	FadD28 FP inh	TcdB inh	Mtb BioA inh
CCC1CCC(C(=O)NNC(=O)c2cc(-c3ccco3)[nH]n2)CC1 (stereo not given)	-	-	11.4	-	.
COc1ccc2c3c(cccc13)C(=O)CC2	-	-	47	-	.
CNC(=O)C[C@@H]1CC[C@@H]2[C@H](COC[C@H](O)CN2C(=O)c2ccccn2)O1	.	.	.	-	-
N#C/C(=C\c1ccc(N2CCOCC2)o1)C(=O)Nc1ccc(O)cc1	-	-	-	19	-
C[C@@H]1CN([C@@H](C)CO)C(=O)Cc2cc(NC(=O)Nc3ccc(C(F)(F)F)cc3)ccc2O[C@H]1CN(C)S(=O)(=O)c1ccccc1	.	.	.	-	.
C[C@H]1CN([C@@H](C)CO)S(=O)(=O)c2ccc(-c3ccncc3)cc2O[C@H]1CN(C)Cc1ccc(Oc2ccccc2)cc1	.	.	.	12.4	-
C/C=C/c1ccc([C@H]2[C@@H](CO)N(C(=O)CC)[C@@H]2CNC(=O)c2ccncc2)cc1	.	.	.	.	-
Cc1cc(C)cc(N2C(=O)NC(=O)/C(=C\c3cccn3-c3ccccc3)C2=O)c1	53	-	-	.	.
CC(=O)Nc1ccc(Oc2nc(-c3ccccn3)nc3ccccc23)cc1	-	-	-	28	.
